# Test results from PubChem BioAssay (NCATS).
# Results filed as inconclusive are left out. A number with no mark means an inactive call. Calls come from the whole dose curve; as a rule, active = well fitted inhibition curve with a large enough effect; inconclusive = small, poorly fitted or top-dose-only effect; inactive = flat fitted curve, though single readings scatter.
# Target: Calcium and integrin-binding protein 1 (Homo sapiens) (UniProt Q99828)
# Assay: Primary qHTS for Identification of Calcium Integrin Binding Protein 1 (CIB1) Competitor (AID 1508620);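 note: GST tagged CIB1 binding a fluorescein labelled alphaIIb integrin peptide tracer; top concentration of the series differs between compounds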
# Settings: CIB1-GST / FITC-alphaIIb peptide fluorescence polarization; series mostly up to 57.7 µM; activity change, negative = inhibition: at the top concentration
# Procedure, shortened: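 CIB1-GST (1 uM final) and compound incubated 15 min at room temperature before adding FITC-alphaIIb peptide tracer (100 nM final). Competition for binding read by fluorescence polarization (ex 480, em 540) after another 15 min at room temperature.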
# % is set by controls: 0 for no effect and ±100 for the full control effect.
# Chain of Calcium and integrin-binding protein 1 (Homo sapiens) (Q99828 whole entry, looked up): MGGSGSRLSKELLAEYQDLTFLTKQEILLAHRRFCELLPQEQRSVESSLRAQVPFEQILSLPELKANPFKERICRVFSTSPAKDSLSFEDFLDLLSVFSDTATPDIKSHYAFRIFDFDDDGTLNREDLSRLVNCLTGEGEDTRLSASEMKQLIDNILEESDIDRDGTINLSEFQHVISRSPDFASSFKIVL
row,Structure (SMILES),"activity change, negative = inhibition"
1,COC(=O)C1(C)CCCC2(C)c3ccc(C(C)C)cc3C(O)C(O)C12 (stereo not drawn),-1.88%
2,OC[C@@]1(O)CO[C@H](OC[C@H]2O[C@@H](OC(CCCCc3ccc(O)cc3)CCc3ccc(O)cc3)[C@H](O[C@H]3OC[C@](O)(CO)[C@H]3O)[C@@H](O)[C@@H]2O)[C@@H]1O (stereo partly drawn),2.19% [at 30.2 µM]
3,CC(=O)OC1CCC2(C)C(CCC3(C)C2CC=C2C4CC(C)(C)CCC4(C)CCC23C)C1(C)C(=O)O (stereo not drawn),-7.42%
4,COc1cc(/C=C/C(=O)O[C@@H]2C[C@](O)(C(=O)O)C[C@@H](O)[C@H]2O)ccc1O,1.65%
5,C[C@H]1[C@H](C)CC[C@]2(C(=O)O)CC[C@]3(C(=O)O)C(=CCC4[C@@]5(C)CC[C@H](O[C@@H]6O[C@@H](C)[C@H](O)[C@@H](O)[C@H]6O)C(C)(C)C5CC[C@]43C)[C@H]12 (stereo partly drawn),3.15% [at 30.2 µM]
6,COC(=O)C(CC1(O)c2ccccc2N2C(=O)C(CC(C)C)NC21)n1cnc2ccccc2c1=O (stereo not drawn),0.628%
7,C[C@]1(O)CC[C@@H]2C(C(=O)O)=CO[C@@H](O[C@@H]3O[C@H](CO)[C@@H](O)[C@H](O)[C@H]3O)[C@@H]21,-5.06%
8,C=C(C)[C@@]1(O)C[C@@]2(C)C(=CC1=O)CC[C@@H](O)[C@@H]2C,2.92% [at 114 µM]
9,N#CC1C(=O)N=C(c2cc(Cl)ccc2O)C=C1c1cc(OCc2ccccc2)cc(OCc2ccccc2)c1 (stereo not drawn),0.707% [at 114 µM]
10,CC12CC(c3ccoc3)OC(=O)C1CCC1(C)C2CCC(O)C1(C)O (stereo not drawn),-2.93%
11,CC1(C)CC[C@]2(C(=O)O[C@@H]3O[C@H](CO[C@@H]4O[C@H](CO[C@@H]5O[C@H](CO)[C@H](O)[C@H](O)[C@H]5O)[C@@H](O)[C@H](O)[C@H]4O)[C@@H](O)[C@H](O[C@@H]4O[C@H](CO)[C@@H](O)[C@H](O)[C@H]4O)[C@H]3O)[C@H](O)C[C@]3(C)C(=CCC4[C@@]5(C)CC[C@H](O[C@@H]6OC[C@@H](O)[C@H](O)[C@H]6O)[C@@](C)(C(=O)O)C5CC[C@]43C)[C@@H]2C1 (stereo partly drawn),3.63% [at 12.4 µM]
12,C/C=C(\C)C(=O)OC[C@H]1O[C@@H](O[C@H]2[C@@H](O[C@H]3O[C@H](CO)[C@@H](O)[C@H](O)[C@H]3O[C@@H]3O[C@H](CO)[C@@H](O)[C@H](O)[C@H]3O)O[C@H](COC(=O)/C(C)=C/C)[C@@H](O)[C@@H]2O)[C@H](O)[C@@H](O)[C@@H]1O,0.284% [at 30.2 µM]
13,CC1(C)CCC2(C(=O)O)C(O)CC3(C)C(=CCC4C5(C)CCC(OC6OC(CO)C(O)C(O)C6OC6OC(CO)C(O)C(O)C6OC6OCC(O)(CO)C6O)C(C)(C)C5CCC43C)C2C1 (stereo not drawn),2.07% [at 30.2 µM]
14,COc1cc(-c2ccc(O)cc2)c(OC)c(O)c1C1=CC(=O)OC1CC(=O)O (stereo not drawn),-6.87%
15,C[C@@H]1CC[C@]2(C(=O)O)CC[C@]3(C)C(=CCC4[C@@]5(C)C[C@@H](O)[C@@H](O)C(C)(C)C5CC[C@]43C)C2[C@]1(C)O (stereo partly drawn),-3.38%
16,CC1(C)O[C@H]2CC(=O)OC[C@@]23C1=C(O)C(=O)[C@]1(C)C3CC[C@@]2(C)[C@H](c3ccoc3)OC(=O)[C@H]3O[C@]321 (stereo partly drawn),4.53%
17,C=CC(C)(O)CC/C=C(\C)C1CC=C(C)C(=O)O1 (stereo not drawn),-0.496% [at 114 µM]
18,O=C(/C=C/c1ccc(O)c(O)c1)O[C@H]1[C@@H]2C=CO[C@@H](O[C@@H]3O[C@H](CO)[C@@H](O)[C@H](O)[C@H]3O)[C@@H]2[C@@]2(CO)O[C@@H]12,-5.74%
19,C[C@]1(OC(=O)/C=C\c2ccc(O)cc2)C[C@@H](O)[C@]2(O)C=CO[C@@H](O[C@@H]3O[C@H](CO)[C@@H](O)[C@H](O)[C@H]3O)C12 (stereo partly drawn),-0.138%

row,Structure (SMILES),"activity change, negative = inhibition"
1,CC1CCC2C(C(=O)O)=CC3(O)CC(C)(C)CC123 (stereo not drawn),2.72% [at 114 µM]
2,C=C1CC23CC(=O)C4C(CO)(CO)CCCC4(C)C2CCC1C3 (stereo not drawn),0.445%
3,C[C@@H]1O[C@@H](O[C@@H]2[C@@H](O)[C@H](O[C@H]3[C@H](O[C@H]4CC[C@@]5(C)C(CC[C@]6(C)C5CC=C5[C@@H]7CC(C)(C)CC[C@]7(C(=O)O[C@@H]7O[C@H](CO)[C@@H](O)[C@H](O)[C@H]7O)CC[C@]56C)C4(C)C)O[C@H](C(=O)O)[C@@H](O)[C@@H]3O)OC[C@H]2O)[C@H](O)[C@H](O)[C@H]1O (stereo partly drawn),-5.92% [at 30.2 µM]
4,O=C(O)c1cc(O[C@@H]2O[C@H](CO)[C@@H](O)[C@H](O)[C@H]2O)ccc1O,-5.36%
5,C=C1CCC[C@]2(C)CC[C@@](O)(C(=C)C(=O)O)C[C@@H]12,7.1% [at 114 µM]
6,O=C(/C=C/c1ccc(O)cc1)O[C@@H]1C[C@@](O)(C(=O)O)C[C@@H](O)[C@@H]1O,5.16%
7,C/C(=C/CO)CC[C@H]1[C@]2(C)C[C@H](O)CC(C)(C)[C@H]2CC[C@]1(C)O,2.72%
8,CC(O)/C=C/C1(O)C(C)C(O)C(O[C@@H]2O[C@H](CO)[C@@H](O)[C@H](O)[C@H]2O)CC1(C)C (stereo partly drawn),3.53%
9,OC[C@@]1(O)CO[C@H](OC[C@H]2O[C@@H](OC(CCCCc3ccc(O)cc3)CCc3ccc(O)cc3)[C@H](O)[C@@H](O)[C@@H]2O)[C@@H]1O (stereo partly drawn),-0.0513% [at 30.2 µM]
10,C[C@@H]1O[C@@H](OC(=O)Cc2ccccc2)[C@H](O)[C@H](O)[C@H]1O,2.14% [at 114 µM]
11,C=C1CCC(OC(C)=O)C2(C)CC3OC(=O)C(C)=C3CC12 (stereo not drawn),2.54% [at 114 µM]
12,COc1ccc(C2OCC3C(c4cc(OC)c5c(c4)OCO5)OCC23)cc1OC (stereo not drawn),-1.31%
13,C=C1[C@@H]2CC[C@@]3(C)[C@H](c4ccoc4)OC(=O)C[C@]13O[C@H]1CC(=O)C(C)(C)[C@H](C(O)C(=O)OC)[C@]12C (stereo partly drawn),5.16%
14,O=C(O[C@H]1[C@H](Oc2ccc(O)cc2CO)O[C@H](CO)[C@@H](O)[C@@H]1O)c1ccccc1,-1.75%
15,CC(C)=CCC[C@@](C)(O)[C@H]1CC[C@]2(C)[C@@H]1[C@H](O)CC1[C@@]3(C)CC[C@H](O[C@@H]4O[C@H](CO)[C@@H](O)[C@H](O)[C@H]4O[C@@H]4O[C@H](CO)[C@@H](O)[C@H](O)[C@H]4O)C(C)(C)[C@@H]3CC[C@]12C (stereo partly drawn),0.844% [at 30.2 µM]
16,O=C(O)/C=C/c1ccc2occc2c1O[C@@H]1O[C@H](CO)[C@@H](O)[C@H](O)[C@H]1O,1.85%
17,CC(C)=CCC[C@](C)(O[C@@H]1O[C@H](CO[C@@H]2OC[C@H](O)[C@H](O)[C@H]2O)[C@@H](O)[C@H](O)[C@H]1O)[C@H]1CC[C@]2(C)[C@@H]1[C@H](O)C[C@@H]1[C@@]3(C)CC[C@H](O[C@@H]4O[C@H](CO)[C@@H](O)[C@H](O)[C@H]4O[C@@H]4O[C@H](CO)[C@@H](O)[C@H](O)[C@H]4O)C(C)(C)[C@@H]3CC[C@]12C,-4.96%
18,CC1OC(OC2C(OC3C(O[C@H]4CC[C@@]5(C)C(CC[C@]6(C)C5CC=C5C7CC(C)(C)CC(O)[C@]7(C)CC[C@]56C)C4(C)C)OC(C(=O)O)C(O)C3O)OCC(O)C2O)C(O)C(O)C1O (stereo partly drawn),-1.1% [at 30.2 µM]
19,C[C@@H]1C(=O)O[C@H](C)[C@H]1C[C@@H](O)[C@](C)(O)[C@H]1CC[C@@]2(O)C3=CC(=O)[C@@H]4C[C@@H](O)[C@@H](O)C[C@]4(C)C3CC[C@]12C (stereo partly drawn),3.48%
